Screens deposited in PubChem by several laboratories.
Hits are enriched below; roughly 2.7% of the tested compounds scored in any of these assays.
IDE inh: inhibits human insulin-degrading enzyme in HEK cells; P14735; FAbetaB cleavage, fluorescence polarization; inhibition, % at 5.59 µM; 320,000 compounds, 0.41% hits; AID 434962;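 active means percent inhibition above the average of all tested compounds plus 3 SD, set per screening campaign, cut at about 16% in these data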;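 further: IDE supplied by intact live HEK cells; FP after avidin binding of uncleaved biotin substrate so inhibition keeps polarization high; 0% = DMSO wells and 100% = 60 µM reference IDE inhibitor Ii1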
IDE cell activ: boosts human insulin-degrading enzyme activity in HEK cells; P14735; FAbeta-B cleavage, fluorescence polarization; 0% vehicle, 100% cell-free pure enzyme wells; activation, % at 5.96 µM; 340,000 compounds, 0.073% hits;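 active means activation above the mean of all tested compounds plus 3 SD, set per screening campaign, cut at about 17% in these data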
CHT allo act: allosterically activates the human high affinity choline transporter. Q9GZV3. CHT-expressing cells, membrane potential dye, choline EC20; active compounds read high; LV-AA mutant CHT in HEK293 cells. B-score at 10 µM. 310,000 compounds, 0.49% hits;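 active means initial fluorescence not abnormally high and integrated response B-score, plate-corrected, over 3 SD above library mean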
CHT inh: inhibitors of human choline transporter CHT; B-score at 10 µM; CHT-expressing cells, membrane potential dye, choline response; active compounds read low; 310,000 compounds, 0.86% hits; Q9GZV3;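 active means B-score over 3 SD under the library average, and starting fluorescence ratio not unusually high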;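 further: choline stimulus applied at its EC90 after an EC20 pre-addition; B-score computed on integrated fluorescence ratio after choline addition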
TMEM16A act: activators or potentiators of mouse TMEM16A chloride channel | Q8BHY3 | HEK293 TMEM16A/YFP-H148Q/I152L, iodide quench fluorescence; active compounds read low | B-score at 10 µM | 340,000 compounds, 0.3% hits | AID 623877;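 active means fluorescence-ratio B-score plate-corrected deviation score at least 3 library SD below zero, with starting fluorescence score within 5 deviations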;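 further: channel opened by trigger with iodide after compound preincubation; score built on the fluorescence ratio of max minus min over baseline; more negative score means more quench and so TMEM16A activation or potentiation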
TMEM16A inh: mouse TMEM16A channel inhibition, primary screen; normalized B-score (activity score, 25-100; higher = stronger inhibition) at 10 µM; Q8BHY3; AID 588511; 310,000 compounds, 1.2% hits; HEK293 TMEM16A/YFP iodide influx fluorescence, ionomycin;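 active means ratio plate-corrected score three or more library SD toward inhibition, starting fluorescence score within five deviations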;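 further: score derived from kinetic fluorescence span divided by baseline fluorescence per well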
CHT act confirm: human CHT activation, confirmatory screen | 2,500 compounds, 91% hits | AID 504833 | CHT-expressing cells, membrane potential dye fluorescence (FDSS); % of choline EC20–EC90 response window; HEK293 expressing CHT LV-AA mutant; choline added at its EC20 | activation, % at 10 µM | shares compounds with CHT allo act;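 active means primary screen active, with duplicate mean activation above negative control mean plus 3 SD, cut at about 11% in these data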
HEK293 MP dye: activity in parental HEK293 cells lacking CHT; shares compounds with CHT allo act; membrane potential dye fluorescence (FDSS); measured after EC20 choline addition; ratio readout change at 10 µM, hits read low; 2,500 compounds, 62% hits;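 active means duplicate-averaged ratio beyond 3 SD from buffer wells, up or down, though filed actives are nearly all decreases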
The depositor's hits bear a star; i = inactive; · = no result given.

SMILES	IDE inh	IDE cell activ	CHT allo act	CHT inh	TMEM16A act	TMEM16A inh	CHT act confirm	HEK293 MP dye
CN(C(=O)c1ccc(NC(=O)Cc2cccc(NC(=O)C3CCCN(C(=O)C4CCC4)C3)c2)cc1)C1CCCC1 (centres undefined)	-1	3	·	·	i	·	·	·
C=CCn1c(SCC(N)=O)nnc1-c1ccccc1O	0	5	i	i	·	i	·	·
Cc1ccc(CNc2ncc(-c3ccc4c(c3)OCO4)n2C)cc1	-6	1	6.6*	i	i	i	25*	-31*
COc1cc(OC)c(OC)cc1/C=N/NC(=O)C[n+]1ccccc1	5	-4	i	i	i	i	51*	-42*
COC1=C(Nc2ccc(OC)cc2)C(=O)c2ccccc2C1=O	6	2	6.5*	i	i	i	12*	-65*
CC(C)[C@H](N[C@@H](C)c1ccccc1)c1c(O)ccc2ccccc12	6	-3	i	i	i	i	·	·
CCOc1ccc(Nc2nc(NCC3CCCO3)c3ccccc3n2)cc1 (centres undefined)	1	4	i	i	i	i	23*	-31*
CN1CCCC(n2nc(Cc3ccc(Cl)cc3)c3ccccc3c2=O)CC1 (centres undefined)	2	10	i	i	i	i	44*	-30*
O=C(CN1CSCC1=O)N1CCN(S(=O)(=O)c2cc(C(F)(F)F)ccc2Cl)CC1	·	-1	·	·	i	·	·	·
O=C(O)c1ccccc1C(c1ccc(O)cc1)c1ccc(O)cc1	0	1	i	i	i	i	·	·
COc1cc(/C=C2\CCn3c2nc2cc(C(=O)O)ccc2c3=O)ccc1OC(F)F	-1	5	i	i	i	i	26*	-32*
Cn1c(=O)[nH]c(=O)c2c1nc(N1CCN(c3ccccc3)CC1)n2CCSc1ncccn1	-3	4	i	i	i	i	37*	i
FC(F)Oc1ccc(-n2cc(-c3ccc(Cl)cc3)[n+]3c2CCCCC3)cc1	-7	2	i	i	i	i	·	·
COC(=O)/C(=N/Nc1ccc(C)cc1)N1CCCc2ccccc21	2	2	8.1*	i	i	i	-1	i
O=C(CS(=O)(=O)c1ccccc1)NCc1ccc(Cl)cc1	6	-1	i	i	i	i	·	·
CCCCCCCNC(=O)C1(CC2CC(c3cccc(Br)c3)=NO2)CCN(C(=O)Cc2ccc(F)cc2)CC1 (centres undefined)	-3	3	i	i	i	i	·	·
COc1ccc(OC)c(CNc2nc3ccccc3n2CCN2CCCCC2)c1	8	7	i	i	i	i	34*	i
CN(C)c1ccc(CNC(=O)c2ccc(CNc3c(N4CCCCC4)c(=O)c3=O)cc2)cc1	1	5	i	i	i	i	·	·
Cc1cc(C)n2nc(C(=O)Nc3ccc4c(c3)OCO4)nc2n1	2	3	7.6*	i	i	i	30*	-35*
CN(C)S(=O)(=O)c1ccc(N2CCCC2)c(C(=O)N2CCN(S(=O)(=O)c3ccccc3F)CC2)c1	6	-2	i	i	i	i	·	·
CCCNC(=S)N1CCC(C(=O)c2ccc(OC)cc2)CC1	3	-3	6.7*	i	i	i	-20	i
Cc1ccccc1C[n+]1cccc2ccccc21	5	1	7*	i	i	i	52*	-42*
Cc1nc2ccccc2c2oc(C(=O)NCCN3CCCCC3C)cc12 (centres undefined)	-1	1	i	i	i	i	34*	i
